A word on the AC50: it is the concentration at which the activity in the assay is half-maximal.

Some structures have more than one record in an assay (separate samples or runs), and their calls can disagree. Activity calls are given as the source filed them. How the source made its calls: active means hit-call score of the fitted dose curve at least 0.9, where 1 is the maximum; inactive means score below 0.9.

The nature of the assay: BSK_3C_Vis: BioMAP Diversity Plus: 3C Assay for Morphology Visualization (AID 2283025).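 Further: fitted both ways so gain or loss versus DMSO counts.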 The conditions noted are these: primary human endothelial cells (HUVEC). As for the experimental part:
BSK_3C is a cell-based, multiplexed-readout assay that uses umbilical vein endothelium, a human vascular primary cell, with measurements taken at 24 hours after chemical dosing in a 96-well plate.BSK_3C_Vis is an assay component measured in the BSK_3C assay. It measures NA related to cell morphology using light microscopy technology.Data from the assay component BSK_3C_Vis was analyzed into 1 assay endpoint. This assay endpoint, BSK_3C_Vis, was analyzed with bidirectional fitting relative to DMSO as the negative control and baseline of activity. Using a type of morphology reporter, gain or loss-of-signal activity can be used to understand changes in the background control. Furthermore, this assay endpoint can be referred to as a secondary readout, because this assay has produced multiple assay endpoints where this one serves a background control function. To generalize the intended target to other relatable targets, this assay endpoint is annotated to the cell morphology intended target family, where the subfamily is cell conformation.
The levels of cell surface (or secreted, indicated by the prefix "s") biomarker endpoints were measured by ELISA. Overt cytotoxicity to cells in confluent adherent cultures (all systems other than the BT system) was assessed by measuring total protein levels using sulforhodamine B (SRB) staining in parallel cultures at the time of biomarker measurements, indicated as SRB endpoints. For proliferation assays for adherent cell types, individual cell types are cultured at sub-confluence and relative cell numbers quantified by SRB staining at time points optimized for each system (48 h: 3C and CASM3C systems; 72 h: BT and HDF3CGF systems; 96 h: SAg system). SRB was performed by staining cells with 0.1% SRB after fixation with 10% TCA and reading wells at 560 nm.Viability and proliferation of PBMC (T cells) was quantified by Alamar Blue reduction for the SAg and BT systems. For PBMC viability (referred to as PBMC Cytotoxicity within the assay endpoint names), cells were plated (75,000/well in a 96-well plate) and then chemical samples added for 1 h before addition of activators, SEB and TSST-1 (20 ng/mL final concentration each). Cells were incubated for 90 h. Then, Alamar Blue (20 uL/well) (Invitrogen, Cat DAL1100) was added for 6 h, and the plates were read with a fluorescence microplate reader at 546/580 nm (excitation/emission). For PBMC proliferation, cells were plated and activated as above but incubated for only 16 h prior to addition of Alamar Blue. Plates were read after 6 h.
Consider `Cc1c(COC(=O)[C@@H]2[C@H](/C=C(\Cl)C(F)(F)F)C2(C)C)cccc1-c1ccccc1`, for which the half-maximal activity concentration (AC50) is 0.28 µM (active).
Turning to `CCN(CC)c1nc(C)cc(OP(=S)(OC)OC)n1`, the result was inactive.
`COCC(C)N(C(=O)CCl)c1c(C)csc1C` (stereo not given): the result was inactive and the half-maximal activity concentration (AC50) was 39 µM (active).
As for `CCNP(=S)(OC)O/C(C)=C/C(=O)OC(C)C` (stereo not given), the outcome was inactive.
As for `N#Cc1c[nH]cc1-c1cccc2c1OC(F)(F)O2`, the AC50 is 11.2 µM (active).
On to `CC(C)=CC1C(C(=O)OCc2coc(Cc3ccccc3)c2)C1(C)C` (stereo not given), for which the AC50 was 9.8 µM (active).
Turning to `Nc1cnn(-c2ccccc2)c(=O)c1Cl`, the AC50 was 39 µM (active).
As for `Cc1ccc(N=CN(C)C=Nc2ccc(C)cc2C)c(C)c1`, the half-maximal activity concentration (AC50) is 16.3 µM (active).
With `CCC(C)n1c(=O)[nH]c(C)c(Br)c1=O` (stereo not given), the result was inactive.
Same read-out and setting: with `COc1cc(Cl)c(OC)cc1Cl` the entry was “inactive”; with `Nc1c(Cl)c(F)nc(OCC(=O)O)c1Cl`, “inactive”.
For the compound `CCN(CC)C(=O)C(C)Oc1cccc2ccccc12` (stereo not given), the AC50 is 9.8 µM (active).
For the compound `CC1(C)CCC(=Cc2ccc(Cl)cc2)C1(O)Cn1cncn1` (stereo not given), the result was inactive.
Consider `CCCCOCN(C(=O)CCl)c1c(CC)cccc1CC`, for which the half-maximal activity concentration (AC50) was 29.4 µM (active).
As for `CC1(C)C(C=C(Cl)Cl)C1C(=O)OC(C#N)c1cccc(Oc2ccccc2)c1` (stereo not given), the result was inactive.
With `CCCC(=NOCC)C1=C(O)CC(CC(C)SCC)CC1=O` (stereo not given), the AC50 is 39 µM (active).
Take `CS(=O)(=O)c1ccc(C(=O)C2C(=O)CCCC2=O)c([N+](=O)[O-])c1`: the outcome was inactive.
In the case of `CC1(C)C(C(=O)OC(C#N)c2cccc(Oc3ccccc3)c2)C1(C)C` (stereo not given), the concentration at half-maximal activity (AC50) was 39 µM (active).
Take `O=P(O)(O)CCCl`: the result was inactive.
On the same count and under the same terms, with `CCOC(=O)C(C)OC(=O)c1cc(Oc2ccc(C(F)(F)F)cc2Cl)ccc1[N+](=O)[O-]` (stereo not given) the entry was “inactive”; with `COC(=O)NS(=O)(=O)c1ccc(N)cc1`, “inactive”; with `Clc1cccc(C(Cl)(Cl)Cl)n1`, “inactive”.
As for `Cc1nc(N(C)C)nc(OC(=O)N(C)C)c1C`, the result was inactive.
For `COCc1cnc(C2=NC(C)(C(C)C)C(=O)N2)c(C(=O)O)c1` (stereo not given), the result was inactive.
Still for that read-out and setting: with `COCC(=O)N(c1c(C)cccc1C)C(C)C(=O)OC` (stereo not given) the entry was “inactive”; with `CCNC(=O)NC(=O)C(C#N)=NOC`, “inactive”.
`Cn1c(-c2ccccc2)cc(-c2ccccc2)[n+]1C`: the AC50 is 9.8 µM (active).
Consider `CCCCC(O)(Cn1cncn1)c1ccc(Cl)cc1Cl` (stereo not given), for which the result was inactive.
For `COc1cc(OC)nc(NC(=O)NS(=O)(=O)c2ncccc2OCC(F)(F)F)n1`, the result was inactive.
Turning to `CCCCC(C#N)(Cn1cncn1)c1ccc(Cl)cc1` (stereo not given), the AC50 is 9.8 µM (active).
On to `Nc1c(Cl)c(Cl)nc(C(=O)O)c1Cl`, for which the result was inactive.
Take `CC(C)C1(C)N=C(c2ncccc2C(=O)O)NC1=O` (stereo not given): the result was inactive.
`CCOc1cc(C(C)(C)C)ccc1C1COC(c2c(F)cccc2F)=N1` (stereo not given): the AC50 was 22 µM (active).
In the case of `CS(=O)(=O)c1cc(C(F)(F)F)ccc1C(=O)c1cnoc1C1CC1`, the result was inactive.
Still for that read-out and setting: with `CC(C)NC(=O)N1CC(=O)N(c2cc(Cl)cc(Cl)c2)C1=O` the entry was “inactive”; with `COC(=O)NC(=S)Nc1ccccc1NC(=S)NC(=O)OC`, “inactive”.
Regarding `CC(C)(C)C(=O)C(Oc1ccc(Cl)cc1)n1cncn1` (stereo not given), the result was inactive.
`C=C(C)CN(CC)c1c([N+](=O)[O-])cc(C(F)(F)F)cc1[N+](=O)[O-]`: the half-maximal activity concentration (AC50) was 20 µM (active).
Turning to `Cc1cnc(C2=NC(C)(C(C)C)C(=O)N2)c(C(=O)O)c1` (stereo not given), the outcome was inactive.

The values above are taken from PubChem BioAssay (EPA / NIEHS).
